Consider 33 compounds from publication PMC4102417.

This test has as its system murine 3T3 fibroblasts. As to the kind of experiment: primary screen, percent viability or growth; higher = less effect of the substance. The procedure: Similarly, for measuring the cytotoxicity concentration (CC50) for 3T3 fibroblast cells, cultures were incubated with drugs for 72 hours and developed using Alamar Blue (Alamar Biosciences Inc, Sacramento, CA) as previously described.
Take `COc1cc(/C=C/C(=O)N2CCC=CC2=O)cc(OC)c1OC`: the “Mammalian (3T3) cell % growth at 10 uM” value was found to be 1%. The same measure for `Cl.Cl.O=C1c2c(O)ccc(O)c2C(=O)c2c(NCCNCCO)ccc(NCCNCCO)c21`: 14%; for `O=c1c(O)c(-c2ccc(O)c(O)c2)oc2c(O)c(O)cc(O)c12`: 54.6%. The same measure for `CCCC(C(=O)OCCN(CC)CC)(c1ccccc1)c1ccccc1`: 100%. The value for `CCN(CC)Cc1cc(Nc2ccnc3cc(Cl)ccc23)ccc1O` was 24.4%; that for `CCOC(=O)C1=C(COCCN)NC(C)=C(C(=O)OC)C1c1ccccc1Cl.O=S(=O)(O)c1ccccc1` (stereo not drawn) was 100%. As to `O=c1cc(-c2ccc(O)cc2)oc2cc(O)cc(O)c12`, the “Mammalian (3T3) cell % growth at 10 uM” value is listed as 73.6%. The value for `COc1ccc2c(c1)[nH]c1c(C)nccc12` was 87.2%; that for `CCCCc1oc2ccccc2c1C(=O)c1cc(I)c(OCCN(CC)CC)c(I)c1.Cl` was 86.7%.

In the case of `CC(CC(O)C1OC1(C)C)C1CCC2(C)C3=CCC4C(C)(C)C(=O)CCC4(C)C3CCC12C` (stereo not drawn), the “Mammalian (3T3) cell % growth at 10 uM” value amounted to 100%.

Consider `CCc1nc(N)nc(N)c1-c1ccc(Cl)cc1`, for which the “Mammalian (3T3) cell % growth at 10 uM” value came out at 97.6%. For the compound `CNCCC=C1c2ccccc2CCc2ccccc21`, the “Mammalian (3T3) cell % growth at 10 uM” value is 100%. The value for `Nc1nc(=S)c2[nH]cnc2[nH]1` was 98.3%; that for `Cc1cccc2c3c(ccc12)C1=C(C(=O)C3=O)[C@@H](C)CO1` was 77.1%. `CC1=CC(=O)c2ccccc2C1=O`: the “Mammalian (3T3) cell % growth at 10 uM” value stood at 0.5%. The value for `CCC(=O)O[C@H]1CC[C@H]2[C@@H]3CCc4cc(O)ccc4[C@H]3CC[C@]12C` was 100%; that for `Clc1ccc(COC(Cn2ccnc2)c2ccc(Cl)cc2Cl)c(Cl)c1` (stereo not drawn) was 100%; that for `N=C(N)c1ccc(OCCCCCOc2ccc(C(=N)N)cc2)cc1.O=S(=O)(O)CCO` was 94.8%. The value for `C=CC(C1=CC(=O)C=CC1=O)c1ccccc1` (stereo not drawn) was 97.5%. The value for `C=CC(C)(O)CCC1C(=C)CC(OC(C)=O)C2C(C)(C)CCCC12C` (stereo not drawn) was 63.7%; that for `COc1cc(-c2cc(=O)c3c(O)c(OC)c(OC)c(OC)c3o2)cc(OC)c1OC` was 4%.

`CCCCC1C(=O)N(c2ccccc2)N(c2ccc(O)cc2)C1=O` (stereo not drawn): the “Mammalian (3T3) cell % growth at 10 uM” value was found to be 72.8%.

`O=C(CCCN1CCC2(CC1)C(=O)NCN2c1ccccc1)c1ccc(F)cc1`: the “Mammalian (3T3) cell % growth at 10 uM” value is 94.7%. The value for `Nc1ccn([C@@H]2O[C@H](CO)[C@@H](O)[C@@H]2O)c(=O)n1` was 48.4%; that for `CC(C)=CCc1c2c(c3occ(-c4ccc(O)cc4)c(=O)c3c1O)C=CC(C)(C)O2` was 30.6%. The same measure for `CC1OC(=O)C(C(C)C)NC(=O)C(C(C)C)OC(=O)C(C(C)C)NC(=O)C(C)OC(=O)C(C(C)C)NC(=O)C(C(C)C)OC(=O)C(C(C)C)NC(=O)C(C)OC(=O)C(C(C)C)NC(=O)C(C(C)C)OC(=O)C(C(C)C)NC1=O` (stereo not drawn): 16.4%. The value for `O=c1cc(-c2cc(O)c(O)c(O)c2)oc2cc(O)cc(O)c12` was 100%; that for `CCOC(=O)C(CCc1ccccc1)NC1CCc2ccccc2N(CC(=O)O)C1=O.Cl` (stereo not drawn) was 66.8%. For the compound `COc1cc2c(cc1OC)C1C(=O)c3ccc4oc(C(C)C)cc4c3OC1CO2` (stereo not drawn), the “Mammalian (3T3) cell % growth at 10 uM” value was determined as 39.7%. The value for `COc1ccc2cc1Oc1ccc(cc1)C[C@H]1c3cc(c(OC)cc3CCN1C)Oc1c(OC)c(OC)cc3c1[C@H](C2)N(C)CC3` was 14.6%; that for `COC1=CC(=O)C(O)=C/C1=C\C=C\c1ccccc1` was 0.8%. `Cc1ccc(C(=O)C(C)CN2CCCCC2)cc1` (stereo not drawn): the “Mammalian (3T3) cell % growth at 10 uM” value is 0.2%. `OCCN1CCN(CCCN2c3ccccc3Sc3ccc(C(F)(F)F)cc32)CC1`: the “Mammalian (3T3) cell % growth at 10 uM” value is 100%.
